Results from ChEMBL document CHEMBL3988442, “University of Dundee, Small-Polar-MMV Screening Library” (2021).
For some of these results: Potency and affinity values are given separately.

Legend:
Set-up in all cases: scale not given: direction of the effect not stated beside the values
[1] = biological target: Protein translocase subunit SecA (Escherichia coli (strain K12)) (UniProt P10408); assay: Assay to Identify E. coli SecA ATPase Inhibitors; format: functional; settings: 30 µM
[2] = biological target: T1, Ubiquitin-activating enzyme e1, putative (Leishmania donovani (strain BPK282A1)) (UniProt E9BSI1); assay: Leishmania donovani Ubiquitin Activating Enzyme (LdE1); format: functional; settings: 30 µM
T1 sequence (whole entry): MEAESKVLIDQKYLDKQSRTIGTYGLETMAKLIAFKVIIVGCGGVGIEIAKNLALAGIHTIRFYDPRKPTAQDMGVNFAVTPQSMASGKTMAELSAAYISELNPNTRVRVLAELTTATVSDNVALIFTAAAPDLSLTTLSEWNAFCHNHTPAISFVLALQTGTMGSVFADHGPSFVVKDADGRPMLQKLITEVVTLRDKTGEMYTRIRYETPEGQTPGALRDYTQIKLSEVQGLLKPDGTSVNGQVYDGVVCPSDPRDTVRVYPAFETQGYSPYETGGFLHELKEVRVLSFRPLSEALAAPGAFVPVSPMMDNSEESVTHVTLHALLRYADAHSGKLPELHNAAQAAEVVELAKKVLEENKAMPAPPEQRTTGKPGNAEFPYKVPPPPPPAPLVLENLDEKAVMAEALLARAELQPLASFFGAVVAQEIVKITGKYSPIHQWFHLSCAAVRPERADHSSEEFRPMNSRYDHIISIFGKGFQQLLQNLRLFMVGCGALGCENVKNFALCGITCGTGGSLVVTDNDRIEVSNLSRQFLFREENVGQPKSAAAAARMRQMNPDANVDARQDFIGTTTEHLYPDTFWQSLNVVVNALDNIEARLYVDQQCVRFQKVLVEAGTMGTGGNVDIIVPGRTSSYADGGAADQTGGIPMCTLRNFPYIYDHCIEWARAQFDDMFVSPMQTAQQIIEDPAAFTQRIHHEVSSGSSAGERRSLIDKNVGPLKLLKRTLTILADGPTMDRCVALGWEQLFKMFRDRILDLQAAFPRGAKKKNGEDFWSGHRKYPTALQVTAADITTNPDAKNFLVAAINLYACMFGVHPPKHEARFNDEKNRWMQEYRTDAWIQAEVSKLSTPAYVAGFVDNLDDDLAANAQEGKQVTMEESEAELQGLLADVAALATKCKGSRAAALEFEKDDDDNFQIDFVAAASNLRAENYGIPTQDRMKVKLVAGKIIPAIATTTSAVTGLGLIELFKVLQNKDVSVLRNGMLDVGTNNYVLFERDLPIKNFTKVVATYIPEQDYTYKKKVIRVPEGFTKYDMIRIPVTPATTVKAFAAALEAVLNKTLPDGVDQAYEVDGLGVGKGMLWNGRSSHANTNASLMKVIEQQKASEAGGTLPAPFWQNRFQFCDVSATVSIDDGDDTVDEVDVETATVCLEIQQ

[3] = biological target: AMP-activated protein kinase, AMPK (Homo sapiens) (UniProt P54646+O43741+P54619+Q9UGJ0+Q9Y478+Q13131+Q9UGI9); assay: AMP-dependent Kinase enzyme assay. An in vitro enzyme assay that detects ADP turnover that is directly proportional to AMPK activity. This uses naive AMPK that is activated during the assay with MK-8722; format: functional; settings: 30 µM
[4] = biological target: Sialic acid-binding Ig-like lectin 9 (Homo sapiens) (UniProt Q9Y336); assay: Hs-Siglec9 ALPHAscreen SOP 20170721; settings: 10 µM
Sialic acid-binding Ig-like lectin 9 (Homo sapiens), sequence (Q9Y336 whole entry): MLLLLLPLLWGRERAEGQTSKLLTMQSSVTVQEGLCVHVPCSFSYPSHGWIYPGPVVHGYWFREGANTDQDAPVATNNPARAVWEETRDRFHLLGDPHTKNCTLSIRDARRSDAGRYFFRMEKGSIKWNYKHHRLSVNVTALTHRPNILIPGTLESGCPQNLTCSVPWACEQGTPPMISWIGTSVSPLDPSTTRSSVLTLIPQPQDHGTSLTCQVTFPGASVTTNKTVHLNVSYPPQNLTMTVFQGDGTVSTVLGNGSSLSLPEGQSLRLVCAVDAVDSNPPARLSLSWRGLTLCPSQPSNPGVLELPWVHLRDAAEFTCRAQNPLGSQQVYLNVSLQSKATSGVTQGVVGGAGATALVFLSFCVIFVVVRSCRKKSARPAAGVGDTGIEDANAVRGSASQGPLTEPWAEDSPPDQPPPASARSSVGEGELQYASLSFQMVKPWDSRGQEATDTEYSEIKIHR

Trypanosoma cruzi = assay: Trypanosoma cruzi phosphomannomutase and mannose-1-phosphate guanylyltransferase assay; format: functional; settings: 10 µM
[5] = biological target: T2, Arginase-2, mitochondrial (Homo sapiens) (UniProt P78540); assay: in vitro enzyme assay to detect the production of urea directly proportional to the activity of Arginase II; format: functional; settings: 33.3 µM; also: in the data most compounds retested in dose-response had high values
T2 sequence (whole entry): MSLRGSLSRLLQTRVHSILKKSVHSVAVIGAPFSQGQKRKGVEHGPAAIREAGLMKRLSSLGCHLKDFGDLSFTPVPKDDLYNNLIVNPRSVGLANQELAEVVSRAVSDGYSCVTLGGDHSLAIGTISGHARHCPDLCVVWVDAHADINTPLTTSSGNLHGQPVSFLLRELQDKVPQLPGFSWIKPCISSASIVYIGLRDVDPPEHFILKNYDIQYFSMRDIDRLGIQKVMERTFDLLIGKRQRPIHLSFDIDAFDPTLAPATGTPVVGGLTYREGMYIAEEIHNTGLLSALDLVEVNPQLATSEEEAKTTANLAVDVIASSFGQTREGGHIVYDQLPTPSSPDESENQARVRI

[6] = biological target: T3, Proteasome subunit beta (Trypanosoma cruzi) (UniProt O96673); assay: Trypanosoma cruzi proteasome chymotrypsin-like activity (TcProtChymo) assay.; also: in the data most compounds retested in dose-response had high values; format: functional; settings: 9.37 µM
T3 sequence (whole entry): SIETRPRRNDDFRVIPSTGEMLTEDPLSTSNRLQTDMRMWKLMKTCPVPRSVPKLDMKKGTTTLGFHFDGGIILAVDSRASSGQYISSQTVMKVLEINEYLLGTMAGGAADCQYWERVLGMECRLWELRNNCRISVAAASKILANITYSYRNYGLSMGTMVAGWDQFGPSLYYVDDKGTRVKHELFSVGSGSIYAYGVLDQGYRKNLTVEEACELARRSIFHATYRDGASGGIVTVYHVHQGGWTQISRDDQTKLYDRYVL

Homo sapiens = species on record: Homo sapiens; assay: To identify inhibition of the IFN signalling (Jak-Stat) pathway via expression of an eGFP reporter gene under the control of an IFN-stimulated response element (ISRE) containing MxA promoter.; format: functional; settings: 30 µM
[7] = biological target: T4, Tyrosyl-tRNA synthetase, putative (Trypanosoma cruzi (strain CL Brener)) (UniProt Q4DSP6); assay: Trypanosoma cruzi tyrosyl tRNA synthetase (TcYRS) _High Tyrosine SOP; format: functional; settings: 30 µM; also: in the data most compounds retested in dose-response had high values
T4 sequence (whole entry): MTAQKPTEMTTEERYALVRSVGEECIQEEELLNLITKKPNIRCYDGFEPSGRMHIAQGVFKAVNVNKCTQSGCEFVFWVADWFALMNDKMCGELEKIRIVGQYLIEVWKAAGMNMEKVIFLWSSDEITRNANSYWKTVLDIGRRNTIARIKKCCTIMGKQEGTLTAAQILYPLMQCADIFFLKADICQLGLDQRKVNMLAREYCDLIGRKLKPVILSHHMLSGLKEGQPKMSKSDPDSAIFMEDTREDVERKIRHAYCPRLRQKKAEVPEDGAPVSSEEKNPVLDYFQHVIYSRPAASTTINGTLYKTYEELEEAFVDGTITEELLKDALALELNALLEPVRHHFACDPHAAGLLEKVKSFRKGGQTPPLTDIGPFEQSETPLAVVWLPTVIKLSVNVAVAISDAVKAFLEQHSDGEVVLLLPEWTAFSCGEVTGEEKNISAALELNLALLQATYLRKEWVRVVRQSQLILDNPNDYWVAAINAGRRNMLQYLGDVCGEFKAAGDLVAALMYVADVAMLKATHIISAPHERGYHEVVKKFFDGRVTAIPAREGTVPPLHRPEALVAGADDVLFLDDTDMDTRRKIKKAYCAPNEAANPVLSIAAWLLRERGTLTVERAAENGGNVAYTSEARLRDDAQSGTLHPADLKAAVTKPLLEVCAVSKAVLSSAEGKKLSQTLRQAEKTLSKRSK

[8] = biological target: T4, Tyrosyl-tRNA synthetase, putative (Trypanosoma cruzi (strain CL Brener)); assay: Trypanosoma cruzi tyrosyl tRNA synthetase (TcYRS) SOP; format: functional; settings: 30 µM
[9] = biological target: Chromo domain-containing protein 1 (Saccharomyces cerevisiae (strain ATCC 204508 / S288c) (Baker's yeast)) (UniProt P32657); assay: ScCHD-1 Enzyme Inhibition Assay; format: functional; settings: 30 µM; also: in the data most compounds retested in dose-response had high values
Chromo domain-containing protein 1 (Saccharomyces cerevisiae (strain ATCC 204508 / S288c) (Baker's yeast)), sequence (P32657 whole entry, the tested form may be a part): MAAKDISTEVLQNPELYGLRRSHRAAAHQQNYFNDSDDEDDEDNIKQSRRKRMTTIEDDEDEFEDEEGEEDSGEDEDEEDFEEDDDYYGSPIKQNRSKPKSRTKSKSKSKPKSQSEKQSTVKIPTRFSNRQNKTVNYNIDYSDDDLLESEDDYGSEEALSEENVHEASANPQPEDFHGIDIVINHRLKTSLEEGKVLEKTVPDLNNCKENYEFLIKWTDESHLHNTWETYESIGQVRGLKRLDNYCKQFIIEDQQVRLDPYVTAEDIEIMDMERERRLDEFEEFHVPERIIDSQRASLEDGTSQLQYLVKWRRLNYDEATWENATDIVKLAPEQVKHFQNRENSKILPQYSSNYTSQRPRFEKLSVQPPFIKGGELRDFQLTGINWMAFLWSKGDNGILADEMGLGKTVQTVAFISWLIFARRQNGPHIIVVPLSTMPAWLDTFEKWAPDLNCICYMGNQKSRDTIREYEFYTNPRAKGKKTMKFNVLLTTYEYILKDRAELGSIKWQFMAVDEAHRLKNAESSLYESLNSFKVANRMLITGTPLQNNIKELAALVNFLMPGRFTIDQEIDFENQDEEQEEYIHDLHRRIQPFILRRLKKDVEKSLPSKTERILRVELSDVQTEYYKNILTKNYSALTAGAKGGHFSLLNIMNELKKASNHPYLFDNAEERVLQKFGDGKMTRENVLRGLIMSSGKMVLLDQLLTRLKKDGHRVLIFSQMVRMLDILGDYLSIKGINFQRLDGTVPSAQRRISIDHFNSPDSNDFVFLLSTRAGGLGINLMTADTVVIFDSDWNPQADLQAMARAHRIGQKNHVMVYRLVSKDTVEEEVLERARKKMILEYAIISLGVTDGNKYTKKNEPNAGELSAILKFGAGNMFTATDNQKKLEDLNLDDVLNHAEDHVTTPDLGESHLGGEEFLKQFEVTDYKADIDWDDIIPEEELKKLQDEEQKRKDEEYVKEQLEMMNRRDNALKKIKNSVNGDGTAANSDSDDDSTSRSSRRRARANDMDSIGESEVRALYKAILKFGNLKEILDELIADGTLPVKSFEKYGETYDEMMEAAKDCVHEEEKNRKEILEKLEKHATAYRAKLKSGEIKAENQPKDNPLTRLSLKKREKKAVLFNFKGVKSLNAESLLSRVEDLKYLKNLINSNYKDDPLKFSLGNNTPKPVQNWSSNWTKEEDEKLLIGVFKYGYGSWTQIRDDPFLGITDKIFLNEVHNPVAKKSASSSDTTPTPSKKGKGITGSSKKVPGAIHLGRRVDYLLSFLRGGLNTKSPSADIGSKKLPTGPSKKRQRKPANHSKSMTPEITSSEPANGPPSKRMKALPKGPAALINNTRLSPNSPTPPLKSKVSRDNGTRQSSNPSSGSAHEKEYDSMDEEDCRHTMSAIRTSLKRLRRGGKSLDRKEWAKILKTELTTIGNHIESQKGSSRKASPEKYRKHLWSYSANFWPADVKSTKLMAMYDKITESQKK

Protein translocase subunit SecA (Escherichia coli (strain K12)), sequence (P10408 whole entry): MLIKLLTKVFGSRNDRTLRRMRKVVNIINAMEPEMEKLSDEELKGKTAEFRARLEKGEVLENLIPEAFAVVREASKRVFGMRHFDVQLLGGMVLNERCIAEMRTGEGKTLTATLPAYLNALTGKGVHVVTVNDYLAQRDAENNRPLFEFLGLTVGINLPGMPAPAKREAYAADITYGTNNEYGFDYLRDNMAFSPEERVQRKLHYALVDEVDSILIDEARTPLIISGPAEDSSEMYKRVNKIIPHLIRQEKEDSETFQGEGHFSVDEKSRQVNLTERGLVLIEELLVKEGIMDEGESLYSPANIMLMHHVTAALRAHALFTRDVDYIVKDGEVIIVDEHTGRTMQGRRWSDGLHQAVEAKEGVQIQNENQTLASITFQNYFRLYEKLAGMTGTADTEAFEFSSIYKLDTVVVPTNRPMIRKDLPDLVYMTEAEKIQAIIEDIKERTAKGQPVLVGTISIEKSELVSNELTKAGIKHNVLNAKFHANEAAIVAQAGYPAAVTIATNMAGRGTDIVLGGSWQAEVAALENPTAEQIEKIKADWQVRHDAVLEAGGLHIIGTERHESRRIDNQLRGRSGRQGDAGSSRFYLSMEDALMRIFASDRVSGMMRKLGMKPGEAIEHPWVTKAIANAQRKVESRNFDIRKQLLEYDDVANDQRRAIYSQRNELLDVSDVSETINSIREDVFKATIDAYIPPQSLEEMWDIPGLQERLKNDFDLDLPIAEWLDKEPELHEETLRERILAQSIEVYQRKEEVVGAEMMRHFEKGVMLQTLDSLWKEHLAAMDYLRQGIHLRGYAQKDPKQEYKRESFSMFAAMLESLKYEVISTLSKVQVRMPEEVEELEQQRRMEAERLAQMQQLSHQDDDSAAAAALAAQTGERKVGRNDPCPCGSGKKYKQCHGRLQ

| SMILES | Percent Effect [1] [%] | Percent Effect [2] [%] | Percent Effect [3] [%] | Percent Effect [4] [%] | Percent Effect (Trypanosoma cruzi) [%] | Percent Effect [5] [%] | Percent Effect [6] [%] | Percent Effect (Homo sapiens) [%] | Percent Effect [7] [%] | Percent Effect [8] [%] | Percent Effect [9] [%] |
| --- | --- | --- | --- | --- | --- | --- | --- | --- | --- | --- | --- |
| COc1ccc(NC(=O)CCC2CCCN(Cc3ncon3)C2)cc1Cl (stereo not given) | -3.35 | 10.7 | -3.08 | 17.1 | 2.82 | 7.81 | 24.8 | -6.37 | 8.2 | 18.5 | 92.7 |
| CC(C1CC1)N(C(=O)NCCCn1nc2ccccn2c1=O)C1CC1 (stereo not given) | -5.32 | 16.4 | -9.44 | 24 | 3.13 | 20.9 | 15.3 | 1.6 | 4.3 | 15 | -6.77 |
| COc1ncccc1NC(=O)N(Cc1ccc(C)o1)C1CC1 | -4.84 | 13 | 6 | 6.62 | 8.05 | -4.27 | 2.53 | 56.7 | 6.8 | 19.5 | -5.73 |
| COc1ccc(C2CCCCCN2S(=O)(=O)N(C)C)cc1 (stereo not given) | -0.837 | 12.5 | -11.6 | 10.4 | -0.291 | 18.1 | 12.5 | 6.25 | 2.1 | 5.13 | -3.74 |
| Cc1nc(C)n(CC2CCCN(CC(=O)Nc3c(C)n[nH]c3C)C2)n1 (stereo not given) | -1.71 | 13.2 | -0.0642 | 9.58 | 3.76 | 0.766 | 8.69 | -1.17 | 5.39 | 17.1 | -9.15 |
| CCN(CC)C(=O)c1ccn(COc2cc(C)cc(C)c2)n1 | -0.199 | 22.7 | -7.15 | 1.4 | -0.982 | -5.81 | 14.1 | 41.2 | 4.23 | 12.8 | -12.1 |
| CC(C)c1nc(C2CCCN2C(=O)c2nccnc2N)no1 (stereo not given) | -6.3 | 16.2 | -11 | 23.1 | 4.18 | -4.99 | 6.1 | 12.1 | 6.93 | 23.2 | -5.79 |
| COc1cccc([C@@H]2CN(C(=O)c3ccc(C)cc3O)C[C@H]2C(=O)O)c1 | -3.46 | 21.6 | -1.7 | 25.8 | 4.59 | 40.9 | 15.9 | 1.8 | 3.23 | 18.5 | -5.84 |
| CCc1ncc2c(n1)CN(Cc1nnc(C)o1)CC2 | -0.796 | 2.74 | -74 | 3.02 | 6.07 | 6.82 | 4.26 | -5.4 | 4.3 | 7.5 | -6.64 |
| NC(=O)COc1ccc(CNCc2ccc(F)c(F)c2)cc1 | -4.2 | 6.94 | 2.35 | -0.752 | 0.486 | 3.53 | 11.2 | -7.28 | 7.37 | 7.69 | -2.75 |
| CO[C@H]1CCN(Cc2cnn(C)c2)[C@@H]2CN(Cc3cccnc3)C[C@H]12 | -0.848 | 12 | 6.27 | -3.02 | -3.93 | -8.63 | 9.06 | -3.47 | 2.12 | 5.13 | -7.83 |
| c1cnn(CC2CCCN2c2ncnc3sccc23)c1 (stereo not given) | -5.43 | -2.7 | 2.65 | 6.51 | -2.14 | 3.14 | -1.44 | 66.4 | 2.97 | -25.6 | 11.4 |
| Cc1nc(C2CCCN(C(=O)c3cccc4c3OCO4)C2)no1 (stereo not given) | -0.923 | 11.4 | 6.75 | 0.303 | -5.03 | -3.23 | 19.9 | 3.42 | 4.17 | 10.1 | -23.7 |
| Cc1cc(=O)[nH]c(NCCNC(=O)C(c2ccc(F)cc2)N(C)C)n1 (stereo not given) | 4.65 | 11 | 0.926 | 2.46 | -9.72 | -10.8 | 17.4 | 21.7 | 8.33 | 16.1 | -5.31 |
| Cc1ncsc1CN1CC[C@H]2C(=O)N(c3ccccc3)CCO[C@H]2C1 | -1.58 | 10.7 | 7.3 | -5.67 | -0.591 | 1.17 | 16.5 | 14.6 | 11.7 | 16.7 | -4.23 |
| O=C(Nc1cccc(CN2CCOC2=O)c1)N1CCSCC1 | -1.53 | 12.5 | -15.6 | 9.65 | 2.04 | 3.09 | 23.3 | -2.05 | 8.42 | 15.4 | 83.9 |
| O=C(c1cccnc1-n1cccn1)N1CCN(CC2CC2)CC1 | -4.46 | 5.41 | -1.98 | 1.24 | -1.54 | -0.952 | 13.1 | -3.39 | 4.76 | 0 | -1.18 |
| Nc1ncc2c(n1)CN(C1CCCC1)C2=O | -4.34 | 10.4 | -3.73 | 9.11 | 4.82 | -168 | 19.5 | -17.3 | 10.8 | 21 | 121 |
| CC(C(=O)Nc1cccc(N2CCCCC2)c1)n1cncn1 (stereo not given) | -7.36 | 13.5 | -9.41 | 28.7 | 3.11 | -3.61 | 10.3 | 0.641 | 5.42 | 23.5 | -10.9 |
| CN(C)c1ncnc2c1CCN(CC1CCCC1)CC2 | -3.48 | 5.41 | 5.95 | -2.79 | -3.81 | -4.14 | 15.1 | -8.91 | 4.32 | 15.4 | 1.8 |
